# Sampled rows, rich in hits. Any-hit rate of the full collection: about 10%.
# PNC assembly inh: High Content Assay for Compounds that inhibit the Assembly of the Perinucleolar Compartment; PC3M PTB-GFP, PNC prevalence imaging, 16 h; active compounds read low; activity change (PNC), negative = inhibition, % at 10 µM; 3.1% of 140,000 active; AID 2417, 2010;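 active = readout at or below -70, meaning at least 70% loss of cells showing the perinucleolar compartment, a nuclear body marking cancer cells; inconclusive = readout between -30 and a set limit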;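 note: plate controls were DMSO wells for no effect and camptothecin positive control wells for full effect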
#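 PC3M cells stably expressing PTB-GFP, 750–1000 cells/well, treated 16 h at 37 °C with compound (23 nl of library stock), in duplicate. After paraformaldehyde fixation and Hoechst stain, imaged at 20x; PNC prevalence scored by image analysis.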
# LMNA splice mod: qHTS Assay for Modulators of Lamin A Splicing; HeLa LMNA splicing GFP/RFP minigene ratio, 48 h; Potency, µM (titrated, usually from 46.1 µM), for the others: at the top dose ratio change, negative = inhibition, hits mostly inhibitors; 0.01% of 200,000 active; AID 1487, 2009; active = well fitted inhibition curve with a large enough effect in the signal ratio, with a control signal flat, not every such curve was filed as active; inconclusive = small, poorly fitted or top-dose-only effect, or effect the other way, or a change in a side signal; the % refers to the signal ratio; note: potency is the fitted concentration of half-maximal effect
#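 S3 HeLa cells stably expressing lamin A-EGFP splicing minigene plus DsRed2, 600 cells/well, 48 h compound exposure at 37C. Laser-scanning cytometry; analysed as GFP (500-530 nm)/RFP (575-640 nm) total intensity ratio; 0.5% DMSO vehicle.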
# HPGD block: qHTS Assay for Inhibitors of HPGD (15-Hydroxyprostaglandin Dehydrogenase) | 15-hydroxyprostaglandin dehydrogenase [NAD(+)] (Homo sapiens), P15428 | purified HPGD, NADH fluorescence kinetic, PGE2 substrate | Potency, µM, without a hit: at the highest dose activity change, negative = inhibition, usual class: inhibitors | 4.3% of 150,000 active | AID 894, 2007; note: potency is the fitted concentration of half-maximal effect
# Target sequence (P15428 whole entry, looked up): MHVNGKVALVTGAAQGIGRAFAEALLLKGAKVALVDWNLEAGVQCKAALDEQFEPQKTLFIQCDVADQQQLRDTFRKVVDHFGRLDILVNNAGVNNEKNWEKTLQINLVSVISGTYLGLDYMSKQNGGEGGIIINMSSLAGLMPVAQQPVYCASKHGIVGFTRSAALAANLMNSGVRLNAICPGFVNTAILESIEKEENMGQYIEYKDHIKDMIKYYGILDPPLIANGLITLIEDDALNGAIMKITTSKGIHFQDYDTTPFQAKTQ
#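 NADH formation kinetics: reaction with 30 uM PGE2 and 1 mM NAD+ (final), 20 nM enzyme, Tris-HCl pH 8 with Tween 20, after 15 min compound preincubation at room temperature. Fluorescence change, last versus first of five reads.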
# ALDH1A1 block: qHTS Assay for Inhibitors of Aldehyde Dehydrogenase 1 (ALDH1A1). Aldehyde dehydrogenase 1A1 (Homo sapiens), P00352. Purified ALDH1A1, NADH fluorescence, propionaldehyde substrate. Potency, µM (series often up to 75.3 µM), without a hit: at the top dose activity, negative = inhibition, actives largely listed as inhibitors. 7.3% of 220,000 active;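 note: potency is the fitted concentration of half-maximal effect; plate controls were no enzyme wells and a reference inhibitor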
# Target sequence (P00352 whole entry, looked up): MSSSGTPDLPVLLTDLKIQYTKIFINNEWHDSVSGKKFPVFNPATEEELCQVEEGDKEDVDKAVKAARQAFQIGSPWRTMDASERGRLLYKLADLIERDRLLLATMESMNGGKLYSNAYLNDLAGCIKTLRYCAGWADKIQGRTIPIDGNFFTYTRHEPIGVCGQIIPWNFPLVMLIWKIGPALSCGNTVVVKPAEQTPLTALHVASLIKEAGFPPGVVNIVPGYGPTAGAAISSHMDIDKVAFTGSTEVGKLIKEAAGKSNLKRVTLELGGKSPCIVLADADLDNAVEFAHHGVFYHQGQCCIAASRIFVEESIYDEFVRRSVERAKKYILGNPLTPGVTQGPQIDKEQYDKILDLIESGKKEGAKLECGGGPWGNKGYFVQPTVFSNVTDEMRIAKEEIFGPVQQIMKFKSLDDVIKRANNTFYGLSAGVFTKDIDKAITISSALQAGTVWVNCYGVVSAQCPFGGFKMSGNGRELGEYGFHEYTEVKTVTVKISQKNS
# 12-hLO inh: qHTS Assay for Inhibitors of 12-hLO (12-human lipoxygenase); Potency, µM (titrated, usually from 57.1 µM), for the others: at the top dose activity change, negative = inhibition, actives largely listed as inhibitors; purified 12-hLO, xylenol orange hydroperoxide absorbance; 0.12% of 150,000 active; active = well fitted inhibition curve with a large enough effect; inconclusive = small, poorly fitted or top-dose-only effect; note: potency is the fitted concentration of half-maximal effect; nearly all actives have a fitted effect of over 55% in size
#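 Purified human 12hLO (150 nM final) was preincubated with compounds for 15 min at room temperature in 25 mM Hepes pH 7.0, 0.01% Triton X-100, then reacted with 40 uM arachidonic acid for 30 min. Hydroperoxide was detected with ferrous iron/xylenol orange.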
# The depositor's hits bear a star; ? = inconclusive; nt = no result given; [ ] = another dose, or the depositor's remark. Unless noted, calls come from the whole dose curve; as a rule, active = well fitted inhibition curve with a large enough effect (not every such curve was filed as active); inconclusive = small, poorly fitted or top-dose-only effect, or another doubt; inactive = no such curve, though single readings can be large or run the other way. Unless noted, % is set by controls: 0 for no effect and ±100 for the full control effect.
SMILES,PNC assembly inh,LMNA splice mod,HPGD block,ALDH1A1 block,12-hLO inh
CC1(C)CC2C1CCC1(C)OC2(C)CCC1O (stereo not drawn),nt,-5.2%,-3.5%,-1.8%,11.6%
Cc1ccc(NC(=O)Cc2ccc(-n3cccc3)cc2)c(C)c1,-16.5,0.6%,-3.1%,-1.7%,4.6%
O=c1cc(Nc2ccc3c(c2)OCCO3)[nH]c(=O)n1C1CCCCC1,-22.9,?,-19.5%,1µM*,3.5%
O=C1CCCN1c1ccc(S(=O)(=O)Nc2ccc3c(c2)OCCO3)cc1,?,?,-5.1%,-7.3%,-2.8%
COc1cc(NS(=O)(=O)c2ccc(NC(=S)NC(=O)C3CCCC3)cc2)nc(OC)n1,?,1.1%,-19.0%,25.1µM*,?
Cn1c(=O)c2c(nc(CN3CCOCC3)n2CCN2CCOCC2)n(C)c1=O,?,2.3%,-14.6%,?,0.0%
O=S(=O)(c1cccc(Cl)c1Cl)N1CCCCC1,9.8,13.1%,-8.2%,-1.8%,-7.4%
O=S(=O)(c1ccccc1)c1nc(-c2ccco2)oc1NCc1cccnc1,18.4,3.4%,-13.3%,?,-2.2%
CC1CCN(c2nncc3ccccc23)CC1,-93.3*,?,-4.7%,-2.9%,-4.1%
C/C(N)=C(/C#N)C(=O)CSc1nnc(Nc2ccccc2C)s1,16.6,1.2%,28.2µM*,?,-8.0%
COc1ccc(N/C(=C(/C(Cl)=C(Cl)Cl)[N+](=O)[O-])n2nnc3ccccc32)cc1,29.7,4.0%,-20.6%,15.8µM*,-2.4%
COc1ccc(NS(=O)(=O)c2cc(-c3nnnn3C)ccc2OC)cc1,25.5,-1.0%,-6.0%,0.794µM*,2.0%
CCOc1cc(CNc2ccc3c(c2)CCC3)ccc1O,-12.9,2.8%,-7.4%,?,-2.9%
CCc1ccc(Nc2cc(=O)n(C3CCCCC3)c(=O)[nH]2)cc1,18.2,?,2.1%,1.26µM*,-7.1%
COc1ccc(NC(=O)C2CCN(S(=O)(=O)c3cccc(-c4noc(C)n4)c3)CC2)cc1OC,nt,17.9%[46 µM],nt,nt,nt
CC(C)(C)NC(=O)c1oc2ccccc2c1NC(=O)c1ccc(F)cc1,nt,-8.6%[46 µM],nt,nt,nt
c1cc(N2CCCC2)ccc1C(c1nnnn1C1CCCCC1)N1CCOCC1 (stereo not drawn),21.2,9.0%,nt,25.1µM*,-4.6%
CCN(CC)S(=O)(=O)c1cccc(-c2n[nH]c(=S)n2/N=C/c2ccc(OC(F)F)cc2)c1,71.7,1.7%,3.16µM*,?,-15.5%
Cc1ccc(N2NC(=O)/C(=C\c3cc4c(cc3[N+](=O)[O-])OCO4)C2=O)cc1C,29.9,?,3.98µM*,17.8µM*,-25.3%
CC(C)[C@@H](CC(=O)N[C@@H]1CCCC[C@H]1C(=O)N[C@H](CC(=O)N[C@@H](CCC(=O)O)CC(=O)O)Cc1c[nH]c2ccccc12)NC(=O)C[C@H](Cc1c[nH]c2ccccc12)NC(=O)[C@@H]1CCCC[C@H]1N,nt,nt,0.7%,15.1%,2.5%
CC(C)NC(=O)c1ccc2c(c1)N(CC(=O)N1CCOCC1)C(=O)C(C)(C)O2,-4.8,-2.0%,1.2%,6.6%,-5.9%
O=C(COCc1cc(-c2ccco2)on1)Nc1cccc(O)c1,nt,-5.5%[46 µM],nt,nt,nt
CO[C@H]1COC(=O)CCC[C@@H](C)[C@H](OC)COC(=O)[C@H]2CCCN2C(=O)C/C=C\[C@@H]1C,nt,nt,nt,8.5%[13.5 µM],nt
COc1ccc(CCNC(=O)c2sc(=S)n(C)c2N)cc1,4.5,4.2%,-15.5%,-10.8%,-1.8%
COc1cc(N=c2ssnc2Cl)cc(OC)c1OC,?,2.7%,2.24µM*,2.82µM*,?
SMILES,PNC assembly inh,LMNA splice mod,HPGD block,ALDH1A1 block,12-hLO inh
CN(C)c1ccc(C2C=C(c3ccc(Cl)cc3OC(F)F)Nc3ncnn32)cc1 (stereo not drawn),35.2,-20.7%,-9.5%,20µM*,-10.5%
O=S1(=O)c2ccccc2N(Cc2cccc(F)c2)c2ccccc21,nt,19.2%[46 µM],nt,nt,nt
Cc1ccccc1NC(=O)Cn1nc(-c2ccc(F)cc2)c2cnc3ccccc3c21,nt,-0.2%[46 µM],nt,nt,nt
O=C(NCCC1=CCCCC1)C(=O)NCc1ccccc1Cl,36.9,14.2%,-0.8%,7.0%,-12.0%
COc1ccc(NC(=O)c2cccc(-n3cnnn3)c2)cc1,-26.4,-4.2%,nt,-0.4%,-3.6%
CCC(=O)Nc1ccc(Oc2ccc3c(c2)C(=O)NC3=O)cc1,-7.9,3.4%,15.8µM*,5.2%,-1.3%
COc1cc(C(=O)NCC(c2ccc3c(c2)OCO3)N2CCN(C)CC2)cc(OC)c1OC (stereo not drawn),nt,-9.6%[46 µM],nt,nt,nt
COC(=O)CSC1=C(C#N)C(c2ccc3c(c2)OCO3)C2=C(CCCC2=O)N1 (stereo not drawn),27.3,4.5%,-18.3%,-5.3%,-3.8%
CC1CC(C)CN(C(=O)c2ccc3c(=O)n(Cc4ccc5c(c4)OCO5)c(=S)[nH]c3c2)C1 (stereo not drawn),?,?,15.8µM*,1.41µM*,-18.4%
O=C(COc1cccnc1[N+](=O)[O-])Nc1ccc(Cl)c(S(=O)(=O)N2CCOCC2)c1,nt,nt,nt,14.1µM*,nt
CC1=C(SCCC#N)S/C(=C2\SC(C)=C(SCCC#N)S2)S1,37.6,16.4%,17.8µM*,5.01µM*,?
Cc1cccc(NC(=O)c2c(C)cc(C)nc2SCC(=O)Nc2c(C)cc(C)cc2C)c1,nt,7.7%[46 µM],nt,nt,nt
COc1ccc(N2CCn3c2nc2c3c(=O)n(CCCc3ccccc3)c(=O)n2C)c(OC)c1,18.4,?,-29.1%,20µM*,-4.7%
N#CC(c1ccc(Cl)cc1)c1ncc(C(F)(F)F)cc1Cl (stereo not drawn),10.0,3.9%,-7.8%,5.6%,-3.5%
Cc1ccc(NC(=O)CCCCCNS(=O)(=O)c2ccc(C)cc2)cc1,28.6,?,-2.0%,?,-2.0%
Cn1c(=O)[nH]c(=O)c2c1nc(N1CCOCC1)n2CCSc1nc2ccccc2[nH]1,-4.2,8.9%,-9.7%,3.7%,-5.9%
CC1CCN(C(=O)C2CCN(S(=O)(=O)c3cccnc3)CC2)CC1,-23.9,10.0%,-21.4%,-5.5%,12.1%
Cn1c(SCC(=O)Nc2ccc3nc(SCC(=O)N4CCCC4)sc3c2)nnc1-c1ccccc1,-22.0,-11.4%,3.98µM*,22.4µM*,-10.8%
CCN(CC)S(=O)(=O)c1cccc(-c2n[nH]c(=S)n2/N=C/c2ccc(Br)cc2)c1,-20.5,?,14.1µM*,-16.3%,-1.2%
CCCCN=C1NN=C(c2ccc(C)c(C)c2)CS1,nt,-17.6%[46 µM],nt,20µM*,nt
CCN(CC)c1ccc(CN(C(=O)c2ccco2)C2CCS(=O)(=O)C2)cc1 (stereo not drawn),?,1.3%,-4.6%,22.4µM*,-0.6%
O=C(CN1C(=O)CSc2ccccc21)Nc1ccc2c(c1)OCCO2,?,-11.6%,-11.2%,8.2%,-2.3%
COc1ccc(NC(=O)c2oc3ccc(S(=O)(=O)N4CCC5(CC4)OCCO5)cc3c2C)cc1,?,-23.4%,-26.2%,22.4µM*,4.8%
N#C/C(=C\c1cccc([N+](=O)[O-])c1)c1nnc2n1CCCCC2,31.9,?,31.6µM*,20µM*,-3.5%
O=S(=O)(c1ccc(Br)s1)N1CCc2ccccc2C1,-118.9*,-11.3%,-28.7%,-26.4%,-1.4%
CCOC(=O)N1CCN(Cc2nc3c(c(=O)n(C)c(=O)n3C)n2Cc2cc(C)ccc2C)CC1,?,2.1%,-3.9%,0.891µM*,6.8%
CN1/C(=C\C(=O)c2ccccc2Cl)c2ccccc2CC1(C)C,?,?,17.8µM*,1.5%,-9.4%
O=C(NCC1CCCO1)c1ccc2c(c1)OCO2 (stereo not drawn),53.8,6.2%,2µM*,-0.2%,-14.0%
O=C(O)c1cc2nc3c(c(C(F)(F)F)n2n1)CCc1ccccc1-3,-86.6*,-4.0%,-9.9%,-0.1%,-1.9%

# Bioassay records from PubChem BioAssay.
